Experimental data as given in PubChem BioAssay (NCATS).
Several values for one entry are separate records, joined by “and”; a condition that tells them apart may be missing. Identical values can stand only once. Records with an inconclusive call do not appear. A call without a number means that no potency is given here. Activity calls are given as the source filed them. Unless noted, the call rests on the fitted dose curve; in most records, active means well fitted curve in the direction sought with a large enough effect; inconclusive means small, poorly fitted or top-dose-only effect, or another doubt; inactive means no such curve, though single readings can be large; an effect the other way counts as inactive or inconclusive.

Tests used:
[1] = target: Calcium and integrin-binding protein 1 (Homo sapiens) (UniProt Q99828); assay: Primary qHTS for Identification of Calcium Integrin Binding Protein 1 (CIB1) Competitor (AID 1508620); details: CIB1-GST / FITC-alphaIIb peptide fluorescence polarization; series mostly up to 114 µM;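 further: GST tagged CIB1 binding a fluorescein labelled alphaIIb integrin peptide tracer; top concentration of the series differs between compounds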
Chain of Calcium and integrin-binding protein 1 (Homo sapiens) (Q99828 whole entry, looked up): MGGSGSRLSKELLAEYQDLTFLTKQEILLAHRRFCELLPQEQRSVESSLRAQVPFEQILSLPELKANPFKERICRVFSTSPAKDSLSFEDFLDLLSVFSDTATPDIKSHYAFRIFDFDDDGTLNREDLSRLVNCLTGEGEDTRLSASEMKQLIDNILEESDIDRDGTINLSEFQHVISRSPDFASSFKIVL
How it was run: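 Fluorescence polarization competition: CIB1-GST (1 uM final) preincubated with compound 15 min at room temperature, then FITC-labeled alphaIIb peptide (100 nM final) added for another 15 min. Polarization read at Ex 480/Em 540.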

[2] = target: Cytochrome P450 2D6 (Homo sapiens) (UniProt P10635); assay: Cytochrome P450 family 2 subfamily D member 6 (CYP2D6) small molecule antagonists: luciferase biochemical (cell-free) qHTS assay (AID 1645840; active means well fitted curve in the direction sought with a large enough effect in the repeat runs; an effect the other way counts as inactive or inconclusive; further: nearly all actives have a fitted effect of over 55% in size; further: potency means the concentration at half of the fitted maximal effect); details: P450-Glo CYP2D6 enzyme, luciferin luminescence, 1 h; series mostly up to 57.4 µM
Chain of Cytochrome P450 2D6 (Homo sapiens) (P10635 whole entry, looked up): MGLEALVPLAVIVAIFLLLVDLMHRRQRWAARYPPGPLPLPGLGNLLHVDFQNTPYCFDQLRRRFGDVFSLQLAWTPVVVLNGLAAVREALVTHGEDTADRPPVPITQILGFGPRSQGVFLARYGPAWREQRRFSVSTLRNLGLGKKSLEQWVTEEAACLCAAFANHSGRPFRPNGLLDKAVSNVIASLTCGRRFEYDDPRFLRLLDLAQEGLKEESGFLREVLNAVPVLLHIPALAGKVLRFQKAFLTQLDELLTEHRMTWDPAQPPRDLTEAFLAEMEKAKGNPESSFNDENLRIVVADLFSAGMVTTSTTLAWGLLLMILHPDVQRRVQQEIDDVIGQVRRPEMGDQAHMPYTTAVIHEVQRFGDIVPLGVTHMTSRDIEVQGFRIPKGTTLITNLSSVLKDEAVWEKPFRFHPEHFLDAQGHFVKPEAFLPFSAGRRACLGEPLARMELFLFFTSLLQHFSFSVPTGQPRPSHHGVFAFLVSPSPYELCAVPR
How it was run: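 P450-Glo CYP2D6 system: proluciferin substrate converted by enzyme to luciferin, read by luminescence proportional to activity. Enzyme-substrate mix with compound 10 min at room temperature, then NADPH regeneration 1 h before detection reagent.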

[3] = target: Cytochrome P450 2C9 (Homo sapiens) (UniProt P11712); assay: Cytochrome P450 family 2 subfamily C member 9 (CYP2C9) small molecule antagonists: luciferase biochemical (cell-free) qHTS assay (AID 1645842; active means well fitted curve in the direction sought with a large enough effect in the repeat runs; an effect the other way counts as inactive or inconclusive; further: nearly all actives have a fitted effect of over 55% in size; further: potency means the concentration at half of the fitted maximal effect); details: P450-Glo CYP2C9 enzyme assay, luciferin luminescence; series mostly up to 57.4 µM
Chain of Cytochrome P450 2C9 (Homo sapiens) (P11712 whole entry, looked up): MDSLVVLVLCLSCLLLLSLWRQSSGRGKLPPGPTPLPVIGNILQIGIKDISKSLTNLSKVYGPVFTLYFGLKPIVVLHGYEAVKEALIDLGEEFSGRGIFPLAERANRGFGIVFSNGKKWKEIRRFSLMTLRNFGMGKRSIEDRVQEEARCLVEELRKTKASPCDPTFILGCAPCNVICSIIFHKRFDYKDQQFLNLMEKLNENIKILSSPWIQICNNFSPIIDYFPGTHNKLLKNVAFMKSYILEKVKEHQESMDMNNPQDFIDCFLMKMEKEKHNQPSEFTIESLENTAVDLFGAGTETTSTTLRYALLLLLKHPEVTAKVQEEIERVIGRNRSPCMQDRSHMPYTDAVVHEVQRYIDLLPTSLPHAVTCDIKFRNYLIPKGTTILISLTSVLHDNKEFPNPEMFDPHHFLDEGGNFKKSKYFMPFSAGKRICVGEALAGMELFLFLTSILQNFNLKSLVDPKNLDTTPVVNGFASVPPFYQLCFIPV
How it was run: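 P450-Glo CYP2C9 system: proluciferin substrate with enzyme in mix containing 0.4% BSA, 10 min at room temperature, then NADPH regeneration solution added and incubated 1 h at 37C. Detection reagent stopped reaction; luminescence read after 20 min as RLU.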

[4] = Primary qHTS for inhibitors of nuclear receptor binding SET domain protein 2 (NSD2) in an isogenic RCH-ACV NSD2 p.E1099K mutant (9B) (AID 1645876); details: RCH-ACV (leukaemia line) NSD2 E1099K (9B) viability, CellTiter-Glo, 72 h; series mostly up to 44.9 µM; further: nearly all actives have a fitted effect of over 70% in size; further: potency means the concentration at half of the fitted maximal effect
[5] = target: Cytochrome P450 3A4 (Homo sapiens) (UniProt P08684); assay: Cytochrome P450 family 3 subfamily A member 4 (CYP3A4) small molecule antagonists: luciferase qHTS assay (AID 1645841; active means well fitted curve in the direction sought with a large enough effect in the repeat runs; an effect the other way counts as inactive or inconclusive; further: nearly all actives have a fitted effect of over 45% in size); details: P450-Glo CYP3A4 enzyme assay, luciferin luminescence; series mostly up to 57.4 µM
Chain of Cytochrome P450 3A4 (Homo sapiens) (P08684 whole entry, looked up): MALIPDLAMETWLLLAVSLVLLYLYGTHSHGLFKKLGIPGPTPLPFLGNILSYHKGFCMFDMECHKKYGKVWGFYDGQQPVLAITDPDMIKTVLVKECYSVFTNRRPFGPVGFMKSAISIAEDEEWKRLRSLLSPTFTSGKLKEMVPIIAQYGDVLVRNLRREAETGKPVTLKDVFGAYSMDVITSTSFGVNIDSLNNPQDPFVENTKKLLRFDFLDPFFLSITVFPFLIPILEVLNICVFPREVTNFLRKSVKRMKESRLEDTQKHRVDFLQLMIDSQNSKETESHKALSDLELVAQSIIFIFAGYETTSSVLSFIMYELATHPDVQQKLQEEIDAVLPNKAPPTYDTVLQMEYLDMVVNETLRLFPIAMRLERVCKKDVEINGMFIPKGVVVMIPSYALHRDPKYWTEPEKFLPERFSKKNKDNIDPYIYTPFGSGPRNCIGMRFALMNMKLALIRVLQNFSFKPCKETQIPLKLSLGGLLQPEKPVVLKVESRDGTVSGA
How it was run: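 P450-Glo CYP3A4 enzyme with proluciferin substrate was preincubated with DMSO-dissolved compounds for 10 min at room temperature. NADPH regeneration solution started a 1 h reaction. Detection reagent stopped it, and luminescence was read after 20 min.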

[6] = target: N-terminal Xaa-Pro-Lys N-methyltransferase 1 (Homo sapiens) (UniProt Q9BV86); assay: Confirmatory qHTS for Inhibitors of N-terminal methyltransferase 1 (NTMT1): MTaseGlo Assay (AID 1645874); details: NTMT1 enzyme, MTase-Glo SAH luminescence; series mostly up to 100 µM; further: potency means the concentration at half of the fitted maximal effect; nearly all actives have a fitted effect of over 65% in size
Chain of N-terminal Xaa-Pro-Lys N-methyltransferase 1 (Homo sapiens) (Q9BV86 whole entry, looked up): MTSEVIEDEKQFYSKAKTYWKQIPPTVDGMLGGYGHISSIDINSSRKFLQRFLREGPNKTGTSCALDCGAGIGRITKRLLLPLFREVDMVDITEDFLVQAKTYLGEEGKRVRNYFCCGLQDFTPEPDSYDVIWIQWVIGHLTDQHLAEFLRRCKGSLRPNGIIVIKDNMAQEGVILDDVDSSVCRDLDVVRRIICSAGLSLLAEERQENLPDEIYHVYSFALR
How it was run: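 Enzyme mix (125 nM NTMT1, 100 uM SAM) + compound, 15 min RT; + 1 uM SPKRIA, 30 min RT, dark; MTase-Glo reagent 30 min, detection solution 30 min; luminescence. % inhibition vs no-enzyme/DMSO controls, 4-parameter Hill fit.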

For `CS(=O)(=O)c1ccc([C@H](CC2CCCC2)C(=O)Nc2nccs2)cc1`, the Potency [1] was “inactive”, the Potency [2] was 10.7 µM (active) and the Potency [3] was 6.01 µM (active).

In the case of `O=S(=O)(NC1CCC(c2cc(F)ccc2F)(S(=O)(=O)c2ccc(Cl)cc2)CC1)C(F)(F)F` (configuration not stated), the Potency [1] is reported as “inactive”, the Potency [2] is reported as 19 µM (active) and the Potency [3] is reported as 0.425 µM (active).

In the case of `O=C(Nc1ccc(S(=O)(=O)Nc2ccccc2Cl)c(Cl)c1)c1ccccn1`, the Potency [1] is reported as “inactive”, the Potency [2] is reported as “inactive” and the Potency [3] is reported as 0.674 µM (active). For the same compound, the Potency [4] was “inactive”.

With `Cc1cc(Nc2ncc3cc(-c4c(Cl)cccc4Cl)c(=O)n(C)c3n2)ccc1F` the Potency [1] was “inactive”, the Potency [2] was “inactive” and the Potency [5] was “inactive”. For the same compound, the Potency [3] was 6.74 µM (active) and the Potency [4] was 728 nM (active).

For `C[C@@H](Oc1cc(-n2cnc3ccc(OC4CCN(C)CC4)cc32)sc1C(N)=O)c1ccccc1C(F)(F)F`, the Potency [1] was “inactive”, the Potency [2] was 8.49 µM (active) and the Potency [3] was 8.49 µM (active). For the same compound, the Potency [6] was 12.6 µM (active) and the Potency [4] was 32.5 nM (active).

In the case of `Cc1ccc(-c2ccc3ncc4c(c3n2)n(C2CCN(C(=O)[C@H](C)O)CC2)c(=O)n4C)cn1`, the Potency [1] is reported as “inactive”, the Potency [2] is reported as “inactive” and the Potency [3] is reported as 10.7 µM (active). For the same compound, the Potency [6] was 39.8 µM (active) and the Potency [4] was 74.2 nM (active).

With `Cc1ccc(S(=O)(=O)n2ccc(-c3c(-c4ccc(Cl)cc4)noc3C)n2)cc1` the Potency [1] was “inactive”, the Potency [2] was “inactive” and the Potency [3] was 5.35 µM (active).

In the case of `N#Cc1cnc2cnc(NCc3cccnc3)cc2c1Nc1ccc(F)c(Cl)c1`, the Potency [1] is reported as “inactive”, the Potency [2] is reported as 0.756 µM (active) and the Potency [3] is reported as 1.2 µM (active).

With `Cn1cc(S(=O)(=O)c2ccc(Cl)cc2)c2cccc(N3CCNCC3)c21` the Potency [1] was “inactive”, the Potency [2] was 13.5 µM (active) and the Potency [3] was 8.49 µM (active). For the same compound, the Potency [4] was 18300 nM (active).

In the case of `CC(Oc1ccc2[nH]nc(/C=C/c3cnn(CCO)c3)c2c1)c1c(Cl)cncc1Cl` (configuration not stated), the Potency [1] is reported as “inactive”, the Potency [2] is reported as 2.39 µM (active) and the Potency [3] is reported as 0.536 µM (active). The Potency [4] was 115 nM (active).

For `COc1ncc(Nc2ncc([C@H](C)N3CCN(S(C)(=O)=O)CC3)cc2-c2nc(C)nc(N)n2)cc1F`, the Potency [1] was “inactive”, the Potency [2] was “inactive” and the Potency [3] was 12 µM (active). For the same compound, the Potency [4] was 5.8 nM (active) and 5.9 nM (active).

With `CC(C)CCC(=O)CC1c2ccccc2C(=O)N1c1ccc2ccc(Cl)nc2n1` (configuration not stated) the Potency [1] was “inactive”, the Potency [2] was “inactive” and the Potency [3] was 1.51 µM (active). The Potency [4] was “inactive”.

With `CCCN1CCC(c2cccc(S(C)(=O)=O)c2)CC1` the Potency [1] was “inactive”, the Potency [2] was 8.49 µM (active) and the Potency [3] was “inactive”. For the same compound, the Potency [4] was “inactive”.

For `O=C(COc1cccc2c(=O)[nH]ccc12)c1ccccc1`, the Potency [1] was “inactive”, the Potency [2] was “inactive” and the Potency [3] was 8.49 µM (active). For the same compound, the Potency [4] was “inactive”.

In the case of `NC(=O)c1cccc2cn(-c3ccc(C4CCCNC4)cc3)nc12` (configuration not stated), the Potency [1] is reported as “inactive”, the Potency [2] is reported as “inactive” and the Potency [3] is reported as “inactive”. For the same compound, the Potency [4] was 3250 nM (active).

For `O=C(Cc1ccc(-c2ccccc2)cc1)NC1CCC1`, the Potency [1] was “inactive”, the Potency [2] was “inactive” and the Potency [3] was 6.74 µM (active). For the same compound, the Potency [4] was “inactive”.

For `N#Cc1ccc(C(=O)N2CCC3(CC2)N=C(N)c2c(F)ccc(F)c2N3)cn1`, the Potency [1] was “inactive”, the Potency [2] was 15.1 µM (active) and the Potency [3] was “inactive”. The Potency [4] was “inactive”.

In the case of `COc1cccc(-c2cc(NCc3ccc4c(c3)OCO4)nc(N)n2)c1`, the Potency [1] is reported as “inactive”, the Potency [2] is reported as 0.756 µM (active) and the Potency [3] is reported as 2.68 µM (active). The Potency [4] was 205 nM (active).

In the case of `Cc1cc(C(=O)N2CCCCc3ccccc32)ccc1CNC(=O)N1CCC[C@H]1C(=O)N(C)C`, the Potency [1] is reported as “inactive”, the Potency [2] is reported as “inactive” and the Potency [3] is reported as “inactive”. For the same compound, the Potency [4] was “inactive”.

In the case of `COc1ccc(-c2cnc(-c3cccc4c3-c3ccccc3C4=O)o2)cc1`, the Potency [1] is reported as “inactive”, the Potency [2] is reported as “inactive” and the Potency [3] is reported as 0.657 µM (active). For the same compound, the Potency [4] was 89.3 nM (active).

For `CC(C)[C@@H](CS(=O)(=O)C(C)C)N1C(=O)[C@@](C)(CC(=O)O)C[C@H](c2cccc(Cl)c2)[C@H]1c1ccc(Cl)cc1`, the Potency [1] was “inactive”, the Potency [2] was “inactive” and the Potency [3] was 15.1 µM (active). The Potency [4] was 1.15 µM (active) and 833 nM (active).

With `CS(=O)(=O)N(CC(=O)NCC1CC1)c1cc(C(F)(F)F)ccc1Cl` the Potency [1] was “inactive”, the Potency [2] was “inactive” and the Potency [3] was 3.38 µM (active). The Potency [4] was “inactive”.

For `CN(CCc1ccc(Nc2ncc(-c3cccnc3)s2)cc1)Cc1ccccc1`, the Potency [1] was “inactive”, the Potency [2] was 1.2 µM (active) and the Potency [3] was 12 µM (active). The Potency [4] was 8170 nM (active).

For `COc1cc(Nc2nc3c(s2)CCCC3c2ccc(F)cc2)ccc1-n1cnc(C)c1` (configuration not stated), the Potency [1] was “inactive”, the Potency [2] was 0.849 µM (active) and the Potency [3] was 1.34 µM (active). For the same compound, the Potency [4] was 11500 nM (active).

In the case of `CCS(=O)(=O)N1CCN(c2ccc(Nc3ncc(C(N)=O)c(NC4CC4)n3)cc2)CC1`, the Potency [1] is reported as “inactive”, the Potency [2] is reported as “inactive” and the Potency [3] is reported as 19 µM (active). For the same compound, the Potency [4] was 230 nM (active) and 417 nM (active).

In the case of `CCc1cnn2c(NCc3ccc[n+]([O-])c3)cc(N3CCCCC3CCO)nc12` (configuration not stated), the Potency [1] is reported as “inactive”, the Potency [2] is reported as “inactive” and the Potency [3] is reported as 15.1 µM (active). For the same compound, the Potency [4] was 9.2 nM (active).

With `COc1cc(C(=O)NC2CCN(C)CC2)c(F)cc1Nc1ncc2c(n1)N(C1CCCC1)CC(F)(F)C(=O)N2C` the Potency [1] was “inactive”, the Potency [2] was “inactive” and the Potency [3] was 5.35 µM (active). For the same compound, the Potency [4] was 59 nM (active).
